Screening data: PubChem, National Center for Advancing Translational Sciences (NCATS)
TDP1 block: inhibitors of human tyrosyl-DNA phosphodiesterase TDP1; Q9NUW8; recombinant TDP1, AlphaScreen DNA substrate cleavage; Potency, µM (series often up to 130 µM), most hits filed as inhibitors; 350,000 compounds, 0.28% hits; further: nearly all actives have a fitted effect of over 40% in size
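Tdp1 1 nM final; 15 min RT w/ cpd; substrate 15 nM, 5 min; beads 10 ug/ml, 10 min; AlphaScreen read. Neg ctrl: no enzyme.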
RORg inh: blocks mouse ROR gamma transcriptional activity | Drosophila S2 Gal4-RORgamma UAS-luciferase reporter, 20 h | AID 2551 | 310,000 compounds, 5.4% hits | P51450 | Potency, µM (doses to about 53.6 µM), most hits filed as inhibitors; further: nearly all actives have a fitted effect of over 60% in size
Target sequence (P51450 whole entry, looked up, the tested form may be a part): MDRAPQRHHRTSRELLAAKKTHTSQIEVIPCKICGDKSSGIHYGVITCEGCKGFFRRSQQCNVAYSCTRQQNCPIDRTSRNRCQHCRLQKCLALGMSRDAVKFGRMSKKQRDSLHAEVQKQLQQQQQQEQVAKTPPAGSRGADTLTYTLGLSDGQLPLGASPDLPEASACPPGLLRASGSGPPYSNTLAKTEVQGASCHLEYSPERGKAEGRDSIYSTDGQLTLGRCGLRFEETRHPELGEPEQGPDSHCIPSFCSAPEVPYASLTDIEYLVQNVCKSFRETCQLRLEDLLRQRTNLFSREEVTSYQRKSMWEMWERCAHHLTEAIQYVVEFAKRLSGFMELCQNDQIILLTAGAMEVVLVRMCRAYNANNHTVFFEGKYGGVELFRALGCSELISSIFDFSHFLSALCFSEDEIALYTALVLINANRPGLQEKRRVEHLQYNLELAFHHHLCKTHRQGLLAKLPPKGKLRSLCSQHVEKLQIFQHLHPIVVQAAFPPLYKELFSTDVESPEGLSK
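In this cell-based reporter format, copper sulfate (700 uM final) drives Gal4–ROR gamma fusion expression from a metallothionein promoter in Drosophila Schneider cells; compounds preincubated 1 hr, reporter read after 20 hr at ambient temperature.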
TDP1 cell noCPT: qHTS for Inhibitors of human tyrosyl-DNA phosphodiesterase 1 (TDP1): qHTS in cells in absence of CPT | DT40 Tdp1-/- hTDP1 cells, no CPT, ATP luminescence, 48 h | Potency, µM (doses to about 46.2 µM), most hits filed as inhibitors | 420,000 compounds, 15% hits; further: nearly all actives have a fitted effect of over 55% in size
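No-CPT arm: Tdp1-/-;hTDP1 DT40 cells (400/well) plus compounds, incubated ≥48 hr at 37 °C. Readout CellTiter-Glo luminescence.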
TDP1 cell CPT: DT40-hTDP1 cell growth loss with CPT | 420,000 compounds, 12% hits | AID 686979 | chicken DT40 Tdp1-/-;hTDP1 cells + 20 nM CPT, ATP luminescence, 48 h | Potency, µM (highest dose often 46.2 µM), usual class: inhibitors; further: nearly all actives have a fitted effect of over 55% in size
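Chicken DT40 Tdp1-/- cells complemented with human TDP1, 400 cells/well, exposed to compounds plus 20 nM camptothecin for at least 48 h at 37 C; viability read as ATP content by CellTiter-Glo luminescence.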
Gal4-VP16 FLuc: inhibits Gal4-VP16 luciferase reporter, ROR gamma counter-screen; Drosophila S2 Gal4-VP16 UAS-luciferase, luminescence, 20 h; AID 2546; Potency, µM (titrated, usually from 53.6 µM), usual class: inhibitors; 310,000 compounds, 3.5% hits;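 further: Gal4-VP16 expression switched on by copper sulfate through the metallothionein promoter; nearly all actives have a fitted effect of over 50% in size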
A number is an active result; - = inactive; ? = inconclusive; . = not tested or not shown; ! = a repeat was not active; [ ] = remark or other dose. Shown are actives, neighbours in structure and some others; about 19% of the full set was active somewhere. The call rests on the fitted dose curve; in most records, active means well fitted curve in the direction sought with a large enough effect; inconclusive means small, poorly fitted or top-dose-only effect, or another doubt; inactive means no such curve, though single readings can be large; an effect the other way counts as inactive or inconclusive.

SMILES	TDP1 block	RORg inh	TDP1 cell noCPT	TDP1 cell CPT	Gal4-VP16 FLuc
O=C(NC(=S)Nc1cc(C(F)(F)F)ccc1N1CCOCC1)c1sc2ccccc2c1Cl	-	2.24µM	-	?	3.98µM
COc1ccc(CNC(=O)c2ccc(CS(=O)(=O)Cc3ccccc3F)o2)cc1	-	-	16µM	?	-
CCc1cccc(NS(=O)(=O)c2c(C)nc3sc(CC)nn3c2=O)c1	-	?	20.6µM	?	-
CCOC(=O)C1=CCN(S(=O)(=O)c2ccccc2Cl)C1c1ccccc1 (stereo not given)	.	.	23µM	?	.
CC(C)(C)c1ccc(N2C(=O)CSC2c2cccnc2)cc1 (stereo not given)	-	-	8.2µM	?	-
COc1ccc2cc(C)c3nnc(SCC(=O)Nc4nc(-c5ccccc5)cs4)n3c2c1	-	-	4.6µM	?	-
CC1CC(=O)c2cc(-c3ccccc3)oc2C1 (stereo not given)	.	.	?	-	.
CCOC(=O)c1oc2cc(O)ccc2c(=O)c1-c1ccc(OC)cc1	-	-	?	?	-
Cc1ccc(NC(=O)CSc2nc3ccccc3c3nc4ccccc4n23)cc1	-	-	0.58µM	0.65µM	-
O=C(CCCCl)NC(=S)Nc1ccc(CN2CCOCC2)cc1	-	-	?	-	-
Cc1[nH]c2ccccc2c1C(O)CN1CCN(c2cccc(C(F)(F)F)c2)CC1 (stereo not given)	-	-	18µM	23µM	-
O=C(C1CCN(c2nnc(N3CCCC3=O)s2)CC1)N1CCN(c2cccc(C(F)(F)F)c2)CC1	-	-	1.84µM	8.2µM	?
Cc1ncc(CN2CCN(Cc3ccc(F)cc3)C(CCO)C2)s1 (stereo not given)	-	-	-	-	-
O=C(COC(=O)/C=C/c1ccc2c(c1)OCO2)NCc1ccc(F)cc1	.	.	20.6µM	23.1µM	.
CCC(=O)OCC(=O)Nc1cc([N+](=O)[O-])ccc1Cl	-	-	-	-	-
NC(=O)C1(NC(=O)[C@@H]2CC3(CC(c4cccc(NC(=O)c5cc([N+](=O)[O-])cc([N+](=O)[O-])c5)c4)=NO3)CN2C(=O)c2ccccc2)CC1 (stereo not given in full)	-	-	-	-	-
O=C(COC(=O)Cn1cnc2ccccc2c1=O)Nc1ccccc1Sc1ccc(Cl)cc1	-	-	26µM	13µM	-
Cc1ccc(Cc2c(-c3ccccc3)nc3c4ccccc4ccn23)cc1	.	.	20.6µM	23.1µM	.
Cc1ccc(C2CC(=O)Oc3ccc(O)cc32)cc1 (stereo not given)	-	-	.	.	-
Cc1c(NS(=O)(=O)c2ccc(C(=O)N(C)Cc3cccc(Cl)c3Cl)cc2)c(=O)n(-c2ccccc2)n1C	.	.	-	-	.
O=C1CCCC2=C1C1(CCCC1)N=C(Nc1nc3ccccc3s1)N2	-	-	?	?	-
CCOC(=O)Cc1csc(NC(=O)CSc2nnc(-c3ccc(C)cc3)o2)n1	-	11.2µM	-	-	?
COCC(C)NC(=O)CSc1nc(-c2ccccc2)c(-c2ccccc2)o1 (stereo not given)	-	-	8.2µM	12µM	-
Cc1cc(C)n2nc(C(=O)OCC(=O)c3ccc(F)cc3)nc2n1	.	.	-	-	.
COc1ccc2cc(C#N)c(N3CCN(C(=O)c4ccccc4C)CC3)nc2c1	-	-	?	?	-
SMILES	TDP1 block	RORg inh	TDP1 cell noCPT	TDP1 cell CPT	Gal4-VP16 FLuc
CCOC(=O)c1c(S(=O)(=O)NCC(=O)Nc2cccc(C)c2C)c(C)n(C)c1C	-	-	-	-	-
CC(C)(C)c1ccc(OCCCC(=O)N2CCOCC2)cc1	-	?	?	?	11µM
COc1ccc(NC(=O)C(CCSC)NC(N)=O)cc1NS(=O)(=O)c1ccc(F)cc1 (stereo not given)	-	-	-	-	-
O=C(CCNS(=O)(=O)c1cccc2nonc12)Nc1ccc(Cl)cc1	-	-	-	-	-
CCCc1cc(=O)[nH]c2nnc(SCC(=O)Nc3nnc(CC)s3)n12	.	.	-	-	.
COc1ccc(OC)c(CN2C(=O)c3ccccc3C2c2nnnn2-c2ccc3c(c2)OCCO3)c1 (stereo not given)	.	.	5.8µM	6.51µM	.
Cc1ccc(C(=O)c2cc([N+](=O)[O-])ccc2N2CC(C)OC(C)C2)cc1 (stereo not given)	-	-	3.3µM	5.8µM	-
CC1(C)CC2CC(C)(CN2S(=O)(=O)c2cccc(N)c2)C1 (stereo not given)	-	?	?	?	-
Cc1nnc(NC(=O)CCC2CCCCC2)s1	.	.	-	-	.
COc1ccccc1C(=O)NC(=O)Nc1cccc(Cl)c1	.	-	?	-	-
CC1(C)Cc2ccccc2C(NNC(=O)c2ccccn2)=N1	-	0.05µM	21µM	18µM	0.1µM
Cc1cccc(C(=O)Nc2ccc(S(=O)(=O)N3CCOCC3)cc2)c1[N+](=O)[O-]	.	-	-	-	-
CCOC(=O)[C@H](CCc1ccccc1)N[C@@H](C)C(=O)N1Cc2ccccc2C[C@H]1C(=O)O	.	.	0.259µM!	?	.
CCCn1nc(C(=O)OCC(=O)NC(C)c2ccccc2)c2ccccc2c1=O (stereo not given)	-	-	-	-	-
Cc1ccc(NC(=O)NC2CCCc3ccccc32)cc1 (stereo not given)	-	-	-	-	-
COc1cc(C2c3c(-c4ccccc4)n[nH]c3C(=O)N2c2ccccc2)ccc1O (stereo not given)	-	-	?	?	-
COc1ccc(-c2[nH]ncc2CN2CCN(Cc3cccs3)CC2)c(F)c1	-	-	?	-	-
COc1ccc(N2CCC(CNC(=S)Nc3cccc(OC)c3)C2)cc1 (stereo not given)	-	3.16µM	.	.	5.62µM
CC1=NN(C(=O)c2ccc(Cn3nc(C)cc3C)o2)C(O)(C(F)(F)F)C1 (stereo not given)	-	6.3µM	2.5µM	1.3µM	5.6µM
CCN(CC)C(=O)CC(c1ccc(OC)cc1)c1c(OC)cc(OC)c2ccc(=O)oc12 (stereo not given)	-	-	?	23.1µM	-
CCCCC(=O)N(C)c1c(C)nc2ccc(C(=O)NCc3ccccc3OC)cn12	.	.	-	-	.
CN(C(=S)NC(=O)C12CC3CC(CC(C3)C1)C2)c1ccc(O)cc1	-	.	4.6µM	5.8µM	.
O=C(O)c1cc2ccccc2[nH]1	-	-	-	-	-
CC1CCN(C(=O)COC(=O)COc2ccccc2C#N)CC1	-	.	-	-	.
C[C@H]1CN=C(N(C)C)N1CCC1CCCC1	-	.	?	?	.
SMILES	TDP1 block	RORg inh	TDP1 cell noCPT	TDP1 cell CPT	Gal4-VP16 FLuc
O=C(N/N=C(\c1ccccc1)c1ccccn1)c1cccc([N+](=O)[O-])c1	-	0.447µM	1.03µM	1.16µM	-
CCOc1ccc(-c2cc(C(=O)N3CCN(c4cc(Cl)ccc4C)CC3)c3ccccc3n2)cc1	-	.	-	-	.
CC(c1ccco1)N(C(=O)C12CC3CC(CC(C3)C1)C2)c1ccccn1 (stereo not given)	-	-	?	21µM	-
COc1ccc(NC(=O)CSc2nnc(-c3ccccc3C)n2N)cc1OC	-	?	-	-	-
COc1ccc(-c2cc(C(F)(F)F)nc(S(=O)(=O)CCCC(=O)Nc3cccc(O)c3)n2)cc1OC	-	10µM	4.1µM	3.7µM	11µM
CN1C(=O)C2(c3ccccc31)N(C)CC(c1ccccc1)C21SC(=S)N(Cc2ccco2)C1=O (stereo not given)	-	?	9.2µM	?	-
CS(=O)(=O)c1ccc(C(=O)OCC(=O)NC(=O)C2COc3ccccc3O2)cc1[N+](=O)[O-] (stereo not given)	-	.	18µM	16µM	.
CN(C)c1ccc(/C=C/c2ccnc3c(Cl)ccc(Cl)c23)cc1	.	.	10µM	11µM	.
